Experiment [1] is described as follows: compounds binding Alexa647 anti-His antibody – biochemical, small-molecule microarray, 635 nm fluorescence, artefact control for SMM control protein annotation, primary screen (AID 1128).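 Note: score merges feature fluorescence with signal-to-noise for each printed compound spot.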 Particulars: higher = more signal.
The subject of experiment [2] is Human papillomavirus type 1a E7 protein (residues 1-88). Kind of experiment: HPV1a E7 small-molecule binders, primary screen, biochemical, small-molecule microarray, residues 1-88, 635 nm (AID 1129). Particulars: small-molecule microarray binding, fluorescence 635 nm; higher = more signal.
Experiment [3] addresses Focal adhesion kinase 1 (Homo sapiens) (UniProt Q05397). Kind of experiment: PTK2 protein binding on printed compound slides – biochemical, small-molecule microarray, 635/667 nm fluorescence, BSA, DTT, primary screen (AID 1130).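 Note: composite of spot emission at 667 nm and signal to noise over triplicate slides.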 The note with it: 635 nm fluorescence, higher = more signal.
Experiment [4] relates to Fibrinogen (Alexa647-labelled). Kind of experiment: Alexa647-fibrinogen binding to printed small molecules – biochemical, small-molecule microarray, 635/667 nm fluorescence, artefact control for SMM control-protein annotation, profiling panel (AID 1131).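 Note: z-score merges 667 nm fluorescence with per-spot signal-to-noise over triplicate slides.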 The note with it: fibrinogen-A647 binding fluorescence, higher = more signal.
Experiment [5] concerns the target Follistatin (Homo sapiens) (UniProt P19883). The experiment in a line: FST protein binding to printed compounds – biochemical, small-molecule microarray, 635/667 nm fluorescence, primary screen (AID 1132). The note with it: 635 nm fluorescence, higher = more signal.
The target of experiment [6] is Fibroblast growth factor 2 (Homo sapiens) (UniProt P09038). Kind of experiment: basic fibroblast growth factor binding to printed compounds – biochemical, small-molecule microarray, 635/667 nm fluorescence, primary screen (AID 1133). Particulars: FGF2, fluorescence 635/667, higher = more signal.
Fibroblast growth factor 2 (Homo sapiens), sequence (P09038 whole entry, looked up): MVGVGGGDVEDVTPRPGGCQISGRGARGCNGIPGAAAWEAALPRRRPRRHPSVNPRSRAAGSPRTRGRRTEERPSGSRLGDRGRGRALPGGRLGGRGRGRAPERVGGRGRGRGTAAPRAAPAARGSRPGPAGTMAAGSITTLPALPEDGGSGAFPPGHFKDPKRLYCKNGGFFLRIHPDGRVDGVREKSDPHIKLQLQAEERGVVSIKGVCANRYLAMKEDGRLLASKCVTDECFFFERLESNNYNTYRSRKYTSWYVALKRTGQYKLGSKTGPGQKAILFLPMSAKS
The nature of experiment [7]: JC-1 mitochondrial potential readout, lung cancer cells – cell-based, A549, JC-1 fluorescence, basal, 24 h, 100 nL, profiling panel (AID 1138).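 Note: A549 lung adenocarcinoma cells under basal conditions with no added stimulus; test concentration not given here.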 The note with it: higher = more signal.
The next experiment deals with Lefty1. Kind of experiment: Lefty1 protein binding to printed compounds – biochemical, small-molecule microarray, 635/667 nm fluorescence, primary screen (AID 1139). The note with it: fluorescence 635/667, higher = more signal.
Experiment [8] relates to wheat germ agglutinin (Triticum aestivum), Alexa647-labelled. The experiment in a line: Alexa647-WGA lectin binding to printed small molecules – biochemical, small-molecule microarray, 635/667 nm fluorescence, artefact control for SMM control-protein annotation, profiling panel (AID 1140).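 Note: score merges 667 nm feature emission with signal to noise over triplicate slides.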 The note with it: WGA-A647 binding, 635 nm fluorescence, higher = more signal.
Experiment [9] has as its target Luciferin 4-monooxygenase (Photinus pyralis) (UniProt P08659). Kind of experiment: inhibition of purified Photinus pyralis luciferase – biochemical, luminescence, purified enzyme, 2006 set, primary screen (AID 1141).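 Note: cell-free assay with purified firefly luciferase at 100 ng per well in PBS; test concentration not given here.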 Particulars: purified firefly luciferase, SteadyGlo luminescence, 30 min; higher = more signal, called active from +8 up or from −8 down.
For experiment [10], the system named is Wnt5a (protein binding on small-molecule microarray). Kind of experiment: small molecules binding Wnt5a protein – biophysical, small-molecule microarray, 635/667 nm fluorescence, primary screen (AID 1142).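 Note: fluorescence read at 667 nm with signal to noise per printed feature.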 The note with it: 635 nm fluorescence, higher = more signal.
A short description of experiment [11]: ATP-based viability of Huh7 replicon cells – cell-based, CellTiter-Glo luminescence, basal, 48 h, cytotoxicity control for HCV replication inhibitor project, primary screen (AID 1143).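 Note: Huh7 hepatoma cells carrying a hepatitis C replication reporter with no stimulus; test concentration not given here.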 Particulars: higher = more signal, called active from +8 up or from −8 down.
Experiment [12] can be described thus: Pseudomonas biofilm growth suppression – PAO1 strain, BacTiter-Glo luminescence, LB-PBS, primary screen (AID 1144). Particulars: P. aeruginosa PAO1 biofilm, 12 h, higher = more signal.
Experiment [13] in a line: basal CRE-LacZ reporter activity in PC12 – cell-based, unstimulated, primary screen (AID 1145). Particulars: no forskolin, luminescence, 4.5 h, higher = more signal, called active from +8 up or from −8 down.
A short description of experiment [14]: forskolin-driven CRE-LacZ activity in PC12 – cell-based, CRE-LacZ reporter, forskolin-stimulated, primary screen (AID 1146).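 Note: PC12 cells with 6xCRE LacZ reporter stimulated by forskolin 10 µM; beta-galactosidase reporter signal reflecting CREB driven transcription.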 Particulars: luminescence, 4.5 h, higher = more signal, called active from +8 up or from −8 down.
In experiment [15] the target is Streptavidin (Streptomyces avidinii) (UniProt P22629). Kind of experiment: compounds binding control protein streptavidin – biophysical, small-molecule microarray, 635/667 nm fluorescence, artefact control for SMM compound annotation, primary screen (AID 1147).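 Note: signal reflects streptavidin binding to arrayed compounds as a control protein.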 The note with it: higher = more signal.
Streptavidin (Streptomyces avidinii), sequence (P22629 whole entry, looked up): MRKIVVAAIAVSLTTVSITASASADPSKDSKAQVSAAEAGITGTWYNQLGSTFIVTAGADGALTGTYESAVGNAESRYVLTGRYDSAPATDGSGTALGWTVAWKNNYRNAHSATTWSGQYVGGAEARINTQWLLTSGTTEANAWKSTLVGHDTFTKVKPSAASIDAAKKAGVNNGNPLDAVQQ
The nature of experiment [16]: probe aInhba binding on compound microarray – biochemical, small-molecule microarray, 635/667 nm fluorescence, primary screen (AID 1148).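 Note: score merges 667nm spot fluorescence with signal-to-noise for antibody binding to printed compounds.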 The note with it: higher = more signal.
Experiment [17] deals with Torsin-1A (Homo sapiens) (UniProt O14656). Kind of experiment: TOR1A wild-type binding on microarray – cell lysate, small-molecule microarray, lysate, 635/667 nm, primary screen (AID 1149). The note with it: COS7 hTOR1A-WT lysate, 635 nm fluorescence, higher = more signal.
Torsin-1A (Homo sapiens), sequence (O14656 whole entry, looked up): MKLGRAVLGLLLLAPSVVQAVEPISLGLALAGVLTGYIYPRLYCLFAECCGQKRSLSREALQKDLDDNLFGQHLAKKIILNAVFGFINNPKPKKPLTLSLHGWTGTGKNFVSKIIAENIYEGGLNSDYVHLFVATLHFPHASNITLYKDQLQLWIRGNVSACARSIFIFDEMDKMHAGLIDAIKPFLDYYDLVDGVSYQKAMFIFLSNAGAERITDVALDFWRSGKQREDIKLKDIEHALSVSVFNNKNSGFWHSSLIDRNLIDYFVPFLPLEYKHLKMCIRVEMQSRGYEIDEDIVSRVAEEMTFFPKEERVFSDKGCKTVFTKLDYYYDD
For experiment [18] the target is unchanged. Kind of experiment: torsin A mutant lysate binding on microarrays – cell lysate, small-molecule microarray, COS7 lysate, 635/667 nm fluorescence, primary screen (AID 1150).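 Note: score pools 667 nm emission and signal to noise measuring lysate protein binding.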 The note with it: COS7 hTOR1A mutant lysate, 635 nm fluorescence, higher = more signal.
Experiment [19] relates to Sonic hedgehog protein (Shh). The experiment in a line: Sonic hedgehog microarray binding compounds – biochemical, small-molecule microarray, 635/667 nm fluorescence, primary screen (AID 1151).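 Note: Shh protein binding to compounds spotted on small-molecule microarray slides; score combines spot fluorescence intensity with signal-to-noise across triplicate slides.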 Particulars: 635 nm fluorescence, higher = more signal.

Activity calls are given as the source filed them. Unless noted, the rule behind the calls is not given here.

Luciferin 4-monooxygenase (Photinus pyralis), sequence (P08659 whole entry, looked up): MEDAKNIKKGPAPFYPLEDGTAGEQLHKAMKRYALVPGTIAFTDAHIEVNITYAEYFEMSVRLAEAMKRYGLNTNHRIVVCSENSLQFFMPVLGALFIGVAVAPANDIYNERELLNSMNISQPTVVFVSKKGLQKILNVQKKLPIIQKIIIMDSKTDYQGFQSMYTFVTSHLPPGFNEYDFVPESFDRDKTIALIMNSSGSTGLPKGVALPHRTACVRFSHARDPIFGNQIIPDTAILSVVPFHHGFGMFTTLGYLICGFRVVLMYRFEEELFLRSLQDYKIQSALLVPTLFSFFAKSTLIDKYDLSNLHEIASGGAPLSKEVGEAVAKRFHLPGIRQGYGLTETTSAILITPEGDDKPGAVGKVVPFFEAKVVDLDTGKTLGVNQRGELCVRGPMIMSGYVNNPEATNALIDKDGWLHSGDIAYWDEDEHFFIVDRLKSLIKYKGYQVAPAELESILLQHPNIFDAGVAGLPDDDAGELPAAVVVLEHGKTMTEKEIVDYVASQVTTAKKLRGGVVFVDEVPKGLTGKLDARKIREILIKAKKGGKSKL
Focal adhesion kinase 1 (Homo sapiens), sequence (Q05397 whole entry, looked up): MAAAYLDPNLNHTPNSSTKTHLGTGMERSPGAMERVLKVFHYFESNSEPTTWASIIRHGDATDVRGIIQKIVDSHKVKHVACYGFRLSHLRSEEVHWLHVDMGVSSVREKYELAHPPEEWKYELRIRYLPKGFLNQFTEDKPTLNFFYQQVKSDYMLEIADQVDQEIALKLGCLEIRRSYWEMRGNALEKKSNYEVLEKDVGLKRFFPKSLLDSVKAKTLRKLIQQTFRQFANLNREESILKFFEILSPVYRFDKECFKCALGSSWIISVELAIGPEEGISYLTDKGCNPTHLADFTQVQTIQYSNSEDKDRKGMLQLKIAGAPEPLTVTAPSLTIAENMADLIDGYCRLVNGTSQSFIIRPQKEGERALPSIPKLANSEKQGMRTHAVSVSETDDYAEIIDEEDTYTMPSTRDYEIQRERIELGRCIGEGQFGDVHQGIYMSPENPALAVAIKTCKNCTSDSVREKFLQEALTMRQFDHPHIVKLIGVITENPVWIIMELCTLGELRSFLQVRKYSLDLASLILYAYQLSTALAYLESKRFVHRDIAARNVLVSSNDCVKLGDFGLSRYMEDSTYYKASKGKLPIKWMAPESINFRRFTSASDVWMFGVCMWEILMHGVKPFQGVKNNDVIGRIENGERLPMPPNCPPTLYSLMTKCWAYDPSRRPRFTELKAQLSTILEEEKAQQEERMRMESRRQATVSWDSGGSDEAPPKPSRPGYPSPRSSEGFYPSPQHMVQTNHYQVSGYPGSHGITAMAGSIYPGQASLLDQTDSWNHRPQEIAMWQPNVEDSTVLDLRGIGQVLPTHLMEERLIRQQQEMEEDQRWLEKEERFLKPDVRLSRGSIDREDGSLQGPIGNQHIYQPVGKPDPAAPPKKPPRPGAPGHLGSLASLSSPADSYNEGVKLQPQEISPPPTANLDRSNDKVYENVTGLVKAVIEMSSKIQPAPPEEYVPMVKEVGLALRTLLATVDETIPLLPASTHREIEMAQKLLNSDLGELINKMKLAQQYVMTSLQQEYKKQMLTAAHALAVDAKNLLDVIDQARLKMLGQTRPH
Follistatin (Homo sapiens), sequence (P19883 whole entry, looked up): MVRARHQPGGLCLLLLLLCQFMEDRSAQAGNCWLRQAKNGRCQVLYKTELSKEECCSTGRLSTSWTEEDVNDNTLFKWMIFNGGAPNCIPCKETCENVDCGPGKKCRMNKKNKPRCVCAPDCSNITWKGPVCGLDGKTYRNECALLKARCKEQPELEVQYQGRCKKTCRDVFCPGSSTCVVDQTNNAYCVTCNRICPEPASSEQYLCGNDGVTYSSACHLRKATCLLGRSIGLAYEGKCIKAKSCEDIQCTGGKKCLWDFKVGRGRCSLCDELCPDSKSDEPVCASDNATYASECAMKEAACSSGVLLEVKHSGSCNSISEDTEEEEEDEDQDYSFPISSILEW

On to `CCCC[C@@H]1C[C@H]1[C@@H](NC(=O)c1ccccc1)c1ccc(Cl)cc1`, for which the composite z-score in [1] was -0.0782; in experiment [2], -1.52; in experiment [3] it was 0.528; in [4], -2.07; in [5], -2.37; in [6], -1.9. In addition, the composite z-score with Lefty1 was -2.22; in [8], -1.6; in experiment [10], -0.546; in [15], -1.33; in experiment [16], -0.322; with Torsin-1A (Homo sapiens) [17], 4.37. The values for the composite z-score (with Torsin-1A (Homo sapiens) [18]; in experiment [19]) were -0.539 and -1.34, respectively. Besides, the z-score in [7] is 1.66; in experiment [9] it was 0.923 (inactive); in [11], -2.6 (inactive); in [12] it was 0.173 (inactive); in [13], 0.197 (inactive); in [14], 0.699 (inactive).
With `O=C1NC(=O)C2C1C=CC(C(O)c1c(F)cccc1Cl)N2Nc1ccccn1` (stereo not given), the composite z-score in [1] came to 0.582; in [2], 0.257; in [3] it was 0.202; in [4], 0.776; in experiment [5], 0.477; in [6] it was 0.731. The composite z-score with Lefty1 is -0.236; in experiment [8], 0.228; in [10], 0.233; in [15] it was -0.201; in experiment [16] it was -0.0195; with Torsin-1A (Homo sapiens) [17], 0.355. Besides, the results for the composite z-score (with Torsin-1A (Homo sapiens) [18]; in [19]) were 0.222 and -0.0146, respectively. Also, the z-score in experiment [7] is 0.52; in experiment [9] it was -0.194 (inactive); in experiment [11], 0.63 (inactive); in [12], 0.475 (inactive); in experiment [13], 0.0535 (inactive); in experiment [14] it was 0.204 (inactive).
As to `CC(C)OC(=O)CC(=O)CC(O)c1cccc(C#N)c1` (stereo not given), the composite z-score in experiment [1] is 0.797; in experiment [2], 0.828; in experiment [3], 0.763; in [4], 0.974; in [5], 0.102; in experiment [6], -0.51. In addition, the composite z-score is -0.0714 with Lefty1; 0.841 in experiment [8]; 0.167 in experiment [10]; 1.35 in experiment [15]; 0.0841 in experiment [16]; 0.863 with Torsin-1A (Homo sapiens) [17]. Moreover, the composite z-score was 1.97 with Torsin-1A (Homo sapiens) [18] and -0.206 in experiment [19]. In addition, the z-score in [7] was 0.67; in experiment [9], 1.2 (inactive); in experiment [11], -2.13 (inactive); in experiment [12], -0.461 (inactive); in [13] it was -0.63 (inactive); in [14], -0.291 (inactive).
Take `O=C1OCC=C[C@H]2OC34C=CCN(Cn5nnc6ccccc65)C(=O)[C@H]3N(CCCCCCO)C(=O)[C@@H]4[C@@H]12` (stereo not given in full): the composite z-score in [1] is 1.42; in experiment [2], -0.238; in experiment [3], 0.058; in experiment [4] it was -1.49; in experiment [5], -0.982; in [6], -0.525. Further, the composite z-score in the experiment on Lefty1 is -0.835; in [8], -0.544; in [10], -0.277; in experiment [15], -0.701; in [16], 0.111; with Torsin-1A (Homo sapiens) [17], -0.494. Further, the figures for the composite z-score (with Torsin-1A (Homo sapiens) [18]; in experiment [19]) were -0.416 and -0.104, respectively. Besides, the z-score in experiment [7] is 0.421; in [9] it was -0.283 (inactive); in [11], 0.205 (inactive); in experiment [12], 1.16 (inactive); in [13] it was 0.0484 (inactive); in experiment [14] it was -0.116 (inactive).
On to `[N-]=[N+]=Nc1ccccc1[C@H]1OC(c2ccc(OCCCO)cc2)=N[C@@]1(CCS(=O)(=O)c1ccccc1)C(=O)N1CCCCC1`, for which the composite z-score in [1] was 2.65; in [2] it was 1.23; in [3], 0.944; in [4], 0.989; in experiment [5] it was 0.83; in experiment [6], -0.0535. For the same compound, the composite z-score with Lefty1 was -0.0647; in experiment [8] it was 1.27; in [10], 0.375; in [15] it was 1.89; in [16] it was 0.153; in the experiment with Torsin-1A (Homo sapiens) [17] it was 0.456. In addition, the results for the composite z-score (with Torsin-1A (Homo sapiens) [18]; in [19]) were 1.01 and -0.678, respectively. Further, the z-score in experiment [7] was -1.11; in experiment [9], -11.7 (active); in [11], -4.28 (inactive); in [12], -1.21 (inactive); in [13], 0.47 (inactive); in [14], -0.993 (inactive).

The values are drawn from PubChem BioAssay.
